Laboratory results: ChEMBL document CHEMBL1961873, “Compounds: GSK PKIS; Assays: Nanosyn kinase panel” (2012)

What was measured:
[1] = molecular target: Fibroblast growth factor receptor 4 (Homo sapiens) (UniProt P22455); settings: at 1 µM;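 further: reported figure is the averaged percent inhibition of FGFR4, from the GSK PKIS kinase screening panel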
[2] = molecular target: Tyrosine-protein kinase Fgr (Homo sapiens) (UniProt P09769); settings: at 0.1 µM
[3] = molecular target: Tyrosine-protein kinase Fgr (Homo sapiens) (UniProt P09769); settings: at 1 µM
[4] = molecular target: Vascular endothelial growth factor receptor 1 (Homo sapiens) (UniProt P17948); settings: at 0.1 µM
[5] = molecular target: Vascular endothelial growth factor receptor 1 (Homo sapiens) (UniProt P17948); settings: at 1 µM
[6] = molecular target: Receptor-type tyrosine-protein kinase FLT3 (Homo sapiens) (UniProt P36888); settings: at 0.1 µM
[7] = molecular target: Receptor-type tyrosine-protein kinase FLT3 (Homo sapiens) (UniProt P36888); settings: at 1 µM
[8] = system: T1, Receptor-type tyrosine-protein kinase FLT3 (Homo sapiens), P36888 [D835Y]; settings: at 0.1 µM
T1 sequence (whole entry): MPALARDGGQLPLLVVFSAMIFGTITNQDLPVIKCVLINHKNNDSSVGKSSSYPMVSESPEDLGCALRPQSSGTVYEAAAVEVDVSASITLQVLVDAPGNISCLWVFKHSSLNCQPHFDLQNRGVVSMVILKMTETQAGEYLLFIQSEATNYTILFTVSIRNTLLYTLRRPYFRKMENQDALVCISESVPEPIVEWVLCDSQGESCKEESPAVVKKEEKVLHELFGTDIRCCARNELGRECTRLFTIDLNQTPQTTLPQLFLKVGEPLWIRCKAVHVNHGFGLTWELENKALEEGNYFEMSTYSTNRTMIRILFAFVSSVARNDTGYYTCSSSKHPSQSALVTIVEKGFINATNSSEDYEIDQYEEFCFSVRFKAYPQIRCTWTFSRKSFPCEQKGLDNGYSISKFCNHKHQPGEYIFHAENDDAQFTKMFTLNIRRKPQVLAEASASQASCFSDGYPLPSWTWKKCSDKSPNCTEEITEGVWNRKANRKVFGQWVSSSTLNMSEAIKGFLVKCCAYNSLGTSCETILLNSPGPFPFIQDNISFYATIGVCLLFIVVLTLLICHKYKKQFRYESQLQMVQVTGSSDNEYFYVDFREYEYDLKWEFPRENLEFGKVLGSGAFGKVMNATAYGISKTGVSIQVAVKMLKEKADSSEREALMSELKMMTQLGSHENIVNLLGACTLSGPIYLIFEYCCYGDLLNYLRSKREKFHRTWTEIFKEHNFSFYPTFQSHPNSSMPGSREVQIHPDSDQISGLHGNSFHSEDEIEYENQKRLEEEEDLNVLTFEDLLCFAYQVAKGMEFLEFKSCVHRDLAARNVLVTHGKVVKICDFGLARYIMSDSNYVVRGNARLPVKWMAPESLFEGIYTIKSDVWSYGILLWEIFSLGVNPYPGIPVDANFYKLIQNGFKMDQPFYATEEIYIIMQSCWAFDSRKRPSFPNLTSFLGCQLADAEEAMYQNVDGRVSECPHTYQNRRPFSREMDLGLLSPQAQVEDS

[9] = molecular target: Non-receptor tyrosine-protein kinase TYK2 (Homo sapiens) (UniProt P29597); settings: at 1 µM;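 further: values are mean percent inhibition of TYK2 kinase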
[10] = molecular target: T2, Tyrosine-protein kinase receptor TYRO3 (Homo sapiens) (UniProt Q06418); settings: at 0.1 µM
T2 sequence (whole entry): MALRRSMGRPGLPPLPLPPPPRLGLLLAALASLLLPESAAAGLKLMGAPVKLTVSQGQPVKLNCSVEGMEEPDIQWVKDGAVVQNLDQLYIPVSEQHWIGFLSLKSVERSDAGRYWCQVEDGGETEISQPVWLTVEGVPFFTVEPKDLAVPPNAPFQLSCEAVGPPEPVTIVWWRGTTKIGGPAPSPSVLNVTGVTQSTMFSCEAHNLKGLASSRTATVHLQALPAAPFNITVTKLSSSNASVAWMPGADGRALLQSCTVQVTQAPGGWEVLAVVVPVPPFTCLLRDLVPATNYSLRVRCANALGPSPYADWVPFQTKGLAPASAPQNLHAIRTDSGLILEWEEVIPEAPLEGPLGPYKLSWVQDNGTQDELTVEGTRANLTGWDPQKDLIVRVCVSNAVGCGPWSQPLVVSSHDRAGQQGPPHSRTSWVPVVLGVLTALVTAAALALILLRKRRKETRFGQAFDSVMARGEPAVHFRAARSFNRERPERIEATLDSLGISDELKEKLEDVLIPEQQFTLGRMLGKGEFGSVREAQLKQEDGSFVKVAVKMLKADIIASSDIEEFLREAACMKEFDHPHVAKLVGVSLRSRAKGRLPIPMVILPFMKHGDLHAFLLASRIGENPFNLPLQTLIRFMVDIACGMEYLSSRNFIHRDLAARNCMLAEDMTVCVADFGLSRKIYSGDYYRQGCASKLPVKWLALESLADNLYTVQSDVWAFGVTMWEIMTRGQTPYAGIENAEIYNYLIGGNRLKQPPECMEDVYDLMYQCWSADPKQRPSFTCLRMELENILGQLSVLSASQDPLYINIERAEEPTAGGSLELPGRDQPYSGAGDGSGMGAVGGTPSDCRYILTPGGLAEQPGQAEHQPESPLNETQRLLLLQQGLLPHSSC

[11] = molecular target: T2, Tyrosine-protein kinase receptor TYRO3 (Homo sapiens); settings: at 1 µM
[12] = molecular target: Tyrosine-protein kinase Yes (Homo sapiens) (UniProt P07947); settings: at 0.1 µM
[13] = molecular target: Tyrosine-protein kinase Yes (Homo sapiens) (UniProt P07947); settings: at 1 µM
[14] = molecular target: T3, Tyrosine-protein kinase ZAP-70 (Homo sapiens) (UniProt P43403); settings: at 0.1 µM
T3 sequence (whole entry): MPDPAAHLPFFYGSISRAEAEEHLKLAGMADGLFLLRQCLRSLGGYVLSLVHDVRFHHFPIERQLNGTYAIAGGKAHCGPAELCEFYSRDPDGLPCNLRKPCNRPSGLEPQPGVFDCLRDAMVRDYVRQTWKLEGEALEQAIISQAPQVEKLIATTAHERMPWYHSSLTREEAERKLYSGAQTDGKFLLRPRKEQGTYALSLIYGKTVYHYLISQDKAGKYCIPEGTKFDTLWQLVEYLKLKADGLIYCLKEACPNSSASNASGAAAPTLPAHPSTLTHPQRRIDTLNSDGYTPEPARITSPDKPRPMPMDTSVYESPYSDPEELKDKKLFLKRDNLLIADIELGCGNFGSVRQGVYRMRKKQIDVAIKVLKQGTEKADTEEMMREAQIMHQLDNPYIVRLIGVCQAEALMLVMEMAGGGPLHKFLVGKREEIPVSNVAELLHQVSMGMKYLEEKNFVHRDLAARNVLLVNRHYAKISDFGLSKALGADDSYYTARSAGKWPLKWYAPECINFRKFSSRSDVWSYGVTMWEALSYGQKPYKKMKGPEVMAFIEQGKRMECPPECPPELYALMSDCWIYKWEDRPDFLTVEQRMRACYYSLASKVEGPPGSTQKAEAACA

[15] = molecular target: T3, Tyrosine-protein kinase ZAP-70 (Homo sapiens); settings: at 1 µM
[16] = molecular target: Serine/threonine-protein kinase B-raf (Homo sapiens) (UniProt P15056); settings: at 0.1 µM
[17] = molecular target: Serine/threonine-protein kinase B-raf (Homo sapiens) (UniProt P15056); settings: at 1 µM
[18] = system: Serine/threonine-protein kinase B-raf (Homo sapiens), P15056 [V600E]; settings: at 0.1 µM
[19] = system: Serine/threonine-protein kinase B-raf (Homo sapiens), P15056 [V600E]; settings: at 1 µM
[20] = molecular target: RAF proto-oncogene serine/threonine-protein kinase (Homo sapiens) (UniProt P04049); settings: at 0.1 µM;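 further: values are mean CRAF kinase inhibition from profiling of the GSK Published Kinase Inhibitor Set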
RAF proto-oncogene serine/threonine-protein kinase (Homo sapiens), sequence (P04049 whole entry): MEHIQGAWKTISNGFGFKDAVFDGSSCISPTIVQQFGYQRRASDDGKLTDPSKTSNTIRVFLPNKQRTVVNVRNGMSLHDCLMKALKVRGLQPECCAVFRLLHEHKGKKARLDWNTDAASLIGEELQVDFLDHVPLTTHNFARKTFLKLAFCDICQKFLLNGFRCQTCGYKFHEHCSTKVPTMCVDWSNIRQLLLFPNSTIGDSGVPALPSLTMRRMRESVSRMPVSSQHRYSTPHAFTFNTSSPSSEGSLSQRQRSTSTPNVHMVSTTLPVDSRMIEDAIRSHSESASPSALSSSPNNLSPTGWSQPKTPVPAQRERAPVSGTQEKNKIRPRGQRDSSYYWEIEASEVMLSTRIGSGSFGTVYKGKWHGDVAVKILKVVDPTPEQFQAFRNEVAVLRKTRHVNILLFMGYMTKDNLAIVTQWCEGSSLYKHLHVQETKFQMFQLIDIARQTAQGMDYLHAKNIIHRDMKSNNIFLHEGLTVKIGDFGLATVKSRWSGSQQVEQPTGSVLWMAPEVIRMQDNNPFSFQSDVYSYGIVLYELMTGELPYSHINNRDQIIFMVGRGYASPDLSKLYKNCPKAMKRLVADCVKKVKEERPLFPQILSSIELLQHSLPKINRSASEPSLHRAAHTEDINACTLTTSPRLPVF

Tyrosine-protein kinase Yes (Homo sapiens), sequence (P07947 2-543 limits assumed): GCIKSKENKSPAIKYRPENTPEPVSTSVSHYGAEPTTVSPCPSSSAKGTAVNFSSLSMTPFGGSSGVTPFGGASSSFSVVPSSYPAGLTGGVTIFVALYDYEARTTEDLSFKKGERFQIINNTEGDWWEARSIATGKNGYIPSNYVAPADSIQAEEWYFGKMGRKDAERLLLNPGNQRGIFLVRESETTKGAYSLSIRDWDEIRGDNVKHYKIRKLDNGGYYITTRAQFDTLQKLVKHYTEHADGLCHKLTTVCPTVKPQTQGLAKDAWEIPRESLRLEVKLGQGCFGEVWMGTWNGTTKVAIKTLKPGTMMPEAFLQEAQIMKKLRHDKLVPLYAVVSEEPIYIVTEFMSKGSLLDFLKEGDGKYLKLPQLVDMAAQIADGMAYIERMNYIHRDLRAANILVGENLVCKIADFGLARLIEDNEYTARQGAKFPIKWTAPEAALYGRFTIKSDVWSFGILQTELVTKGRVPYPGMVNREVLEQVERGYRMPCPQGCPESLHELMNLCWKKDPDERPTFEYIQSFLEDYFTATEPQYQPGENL
Tyrosine-protein kinase Fgr (Homo sapiens), sequence (P09769 2-529 limits assumed): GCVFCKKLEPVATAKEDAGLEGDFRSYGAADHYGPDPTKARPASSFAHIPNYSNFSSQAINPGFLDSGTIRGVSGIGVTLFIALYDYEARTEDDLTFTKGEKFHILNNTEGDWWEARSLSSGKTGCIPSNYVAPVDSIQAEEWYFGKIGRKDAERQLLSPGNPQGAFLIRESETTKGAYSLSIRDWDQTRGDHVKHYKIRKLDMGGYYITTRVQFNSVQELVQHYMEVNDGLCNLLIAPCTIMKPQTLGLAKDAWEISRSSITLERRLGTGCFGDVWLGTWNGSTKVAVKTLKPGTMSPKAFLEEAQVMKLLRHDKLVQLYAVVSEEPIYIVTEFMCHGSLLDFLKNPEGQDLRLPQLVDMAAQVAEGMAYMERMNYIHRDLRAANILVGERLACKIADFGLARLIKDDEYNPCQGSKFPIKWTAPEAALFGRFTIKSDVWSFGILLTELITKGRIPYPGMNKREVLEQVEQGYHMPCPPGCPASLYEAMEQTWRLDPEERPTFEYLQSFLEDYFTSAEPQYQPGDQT
Fibroblast growth factor receptor 4 (Homo sapiens), sequence (P22455 22-802 limits assumed): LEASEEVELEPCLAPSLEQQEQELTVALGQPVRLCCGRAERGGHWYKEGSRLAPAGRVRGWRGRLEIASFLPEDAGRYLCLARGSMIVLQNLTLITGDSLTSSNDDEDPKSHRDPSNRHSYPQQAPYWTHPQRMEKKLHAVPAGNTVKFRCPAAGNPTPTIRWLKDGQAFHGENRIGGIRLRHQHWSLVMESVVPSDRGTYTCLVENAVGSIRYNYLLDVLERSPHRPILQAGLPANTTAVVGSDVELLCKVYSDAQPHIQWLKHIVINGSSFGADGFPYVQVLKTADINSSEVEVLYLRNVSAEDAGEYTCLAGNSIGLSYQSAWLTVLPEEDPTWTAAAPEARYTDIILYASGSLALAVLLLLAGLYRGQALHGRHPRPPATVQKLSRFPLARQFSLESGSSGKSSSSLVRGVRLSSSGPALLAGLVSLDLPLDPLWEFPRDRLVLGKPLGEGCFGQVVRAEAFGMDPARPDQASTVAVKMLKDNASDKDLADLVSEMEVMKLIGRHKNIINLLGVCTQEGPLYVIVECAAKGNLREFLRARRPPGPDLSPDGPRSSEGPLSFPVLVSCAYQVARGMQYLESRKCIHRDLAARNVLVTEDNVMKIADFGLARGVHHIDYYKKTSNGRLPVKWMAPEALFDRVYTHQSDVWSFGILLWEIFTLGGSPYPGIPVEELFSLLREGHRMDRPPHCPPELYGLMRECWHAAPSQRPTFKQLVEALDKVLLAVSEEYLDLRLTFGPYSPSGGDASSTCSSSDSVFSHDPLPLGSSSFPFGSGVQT
Serine/threonine-protein kinase B-raf (Homo sapiens), sequence (P15056 whole entry): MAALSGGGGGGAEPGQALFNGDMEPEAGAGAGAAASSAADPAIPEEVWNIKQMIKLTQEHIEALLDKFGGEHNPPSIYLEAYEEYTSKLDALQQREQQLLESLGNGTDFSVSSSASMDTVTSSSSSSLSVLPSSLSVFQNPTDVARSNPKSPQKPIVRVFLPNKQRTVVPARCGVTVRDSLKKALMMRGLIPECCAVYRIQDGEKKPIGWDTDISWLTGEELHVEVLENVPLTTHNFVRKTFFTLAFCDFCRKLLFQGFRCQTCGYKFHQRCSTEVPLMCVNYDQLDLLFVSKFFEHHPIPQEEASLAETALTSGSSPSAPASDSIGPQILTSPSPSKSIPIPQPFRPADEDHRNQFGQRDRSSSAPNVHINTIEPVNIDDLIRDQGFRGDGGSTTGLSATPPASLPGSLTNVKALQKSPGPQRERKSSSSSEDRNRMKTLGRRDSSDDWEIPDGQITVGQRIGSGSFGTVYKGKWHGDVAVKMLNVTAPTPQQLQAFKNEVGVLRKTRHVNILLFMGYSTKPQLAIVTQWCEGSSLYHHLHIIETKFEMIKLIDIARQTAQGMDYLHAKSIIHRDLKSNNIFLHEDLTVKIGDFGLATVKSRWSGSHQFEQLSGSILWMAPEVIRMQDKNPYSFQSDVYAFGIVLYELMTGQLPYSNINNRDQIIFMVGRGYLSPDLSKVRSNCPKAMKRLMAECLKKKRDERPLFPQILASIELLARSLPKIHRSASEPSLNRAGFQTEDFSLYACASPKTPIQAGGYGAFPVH
Vascular endothelial growth factor receptor 1 (Homo sapiens), sequence (P17948 whole entry): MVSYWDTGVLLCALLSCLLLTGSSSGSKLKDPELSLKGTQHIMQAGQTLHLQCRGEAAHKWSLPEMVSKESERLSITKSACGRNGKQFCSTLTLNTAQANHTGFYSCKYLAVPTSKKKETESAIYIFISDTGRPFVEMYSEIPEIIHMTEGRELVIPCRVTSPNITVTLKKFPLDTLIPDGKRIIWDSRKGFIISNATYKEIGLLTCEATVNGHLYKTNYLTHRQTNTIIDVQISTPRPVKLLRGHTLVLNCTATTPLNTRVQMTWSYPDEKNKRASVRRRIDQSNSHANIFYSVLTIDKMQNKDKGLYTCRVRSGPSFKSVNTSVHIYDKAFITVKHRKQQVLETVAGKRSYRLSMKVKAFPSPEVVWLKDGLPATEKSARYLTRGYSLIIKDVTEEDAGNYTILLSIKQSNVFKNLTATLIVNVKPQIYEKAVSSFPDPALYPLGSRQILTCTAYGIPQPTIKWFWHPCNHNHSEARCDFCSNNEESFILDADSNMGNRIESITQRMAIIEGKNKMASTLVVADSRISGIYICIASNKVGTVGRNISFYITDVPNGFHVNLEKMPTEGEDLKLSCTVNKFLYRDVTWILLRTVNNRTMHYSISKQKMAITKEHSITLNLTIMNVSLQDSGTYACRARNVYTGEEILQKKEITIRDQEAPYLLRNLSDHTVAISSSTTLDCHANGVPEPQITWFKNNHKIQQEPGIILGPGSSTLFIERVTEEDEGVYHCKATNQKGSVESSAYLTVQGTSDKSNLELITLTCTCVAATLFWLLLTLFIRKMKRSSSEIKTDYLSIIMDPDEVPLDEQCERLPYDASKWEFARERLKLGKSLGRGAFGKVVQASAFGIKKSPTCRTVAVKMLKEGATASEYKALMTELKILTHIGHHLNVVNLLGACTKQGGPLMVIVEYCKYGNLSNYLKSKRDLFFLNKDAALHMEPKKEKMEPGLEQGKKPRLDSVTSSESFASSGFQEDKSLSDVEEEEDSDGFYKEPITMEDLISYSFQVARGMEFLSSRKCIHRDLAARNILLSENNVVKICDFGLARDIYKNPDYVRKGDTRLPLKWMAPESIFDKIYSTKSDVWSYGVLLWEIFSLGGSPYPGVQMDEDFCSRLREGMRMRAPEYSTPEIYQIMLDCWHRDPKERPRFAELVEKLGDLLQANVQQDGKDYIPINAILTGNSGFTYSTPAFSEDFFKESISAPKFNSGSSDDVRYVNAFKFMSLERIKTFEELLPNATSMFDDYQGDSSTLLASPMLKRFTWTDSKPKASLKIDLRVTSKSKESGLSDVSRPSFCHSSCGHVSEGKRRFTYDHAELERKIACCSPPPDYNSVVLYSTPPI
Serine/threonine-protein kinase B-raf (Homo sapiens), P15056 [V600E], sequence (P15056 whole entry V600E): as the sequence (P15056 whole entry) above, with V600E counted along it

Structure (SMILES) | inhibition [1] [%] | inhibition [2] [%] | inhibition [3] [%] | inhibition [4] [%] | inhibition [5] [%] | inhibition [6] [%] | inhibition [7] [%] | inhibition [8] [%] | inhibition [9] [%] | inhibition [10] [%] | inhibition [11] [%] | inhibition [12] [%] | inhibition [13] [%] | inhibition [14] [%] | inhibition [15] [%] | inhibition [16] [%] | inhibition [17] [%] | inhibition [18] [%] | inhibition [19] [%] | inhibition [20] [%]
Nc1nc(-c2ccccn2)c(-c2ccc3ncccc3n2)s1 | 0.28 | 1.09 | 2.08 | 0.57 | 5.82 | 8.03 | 2.99 | -0.61 | -1.33 | 1.89 | 2.67 | -0.44 | 0.23 | 0.82 | 0.6 | 3.55 | 7.22 | 3.63 | 5.74 | 2.42
CCn1c(-c2nonc2N)nc2c(N3CCCC3)nccc21 | -0.48 | -0.82 | -0.02 | -0.79 | -0.61 | -0.78 | -2 | -4.93 | 4.26 | -1.31 | -1.5 | -4.35 | 4.6 | 1.14 | 2.3 | 0.2 | 4.02 | -2.4 | -2.63 | -1.29
O=C1Nc2ccc(C(=O)c3ccco3)cc2C1=Cc1cc(Cl)c(O)c(Cl)c1 | 7.04 | 2.46 | 11.6 | 1.07 | 4.42 | 1.69 | 12.7 | 4.82 | 26.4 | 1.96 | 8.57 | 2.58 | 15.8 | 2.14 | 3.97 | 11.8 | 26.7 | 12.5 | 27.4 | 2.35
O=C1NC(=O)C(c2ccccc2Cl)=C1Nc1cccc(O)c1 | 0.13 | 1.27 | 2.07 | 0.36 | 0.77 | 2.15 | 2.8 | 3.17 | -2.87 | 1.29 | 1.2 | 1.06 | -1.97 | 1.65 | 0.4 | 3.05 | 3.21 | 3.01 | 2.95 | 4.73
CC1=C(C(=O)Nc2ccc3[nH]ncc3c2)C(c2ccc(F)cc2)NC(=O)N1 (stereo not given) | 7.73 | 0.15 | 0.7 | -0.38 | 2.35 | 0.82 | 0.62 | -0.62 | 26.3 | 1.55 | 2.1 | 2.93 | 3.94 | 2.76 | 1.91 | 3.64 | 5.71 | 2.81 | 6.38 | 1.97
Nc1ncnc2occ(-c3ccc(NC(=O)Nc4cccc(C(F)(F)F)c4)cc3)c12 | 13.3 | 3.07 | 25.1 | 56 | 91 | 85.3 | 93.9 | 18.4 | -3.79 | 3.18 | 32.2 | 7.17 | 45.7 | 1.4 | 1.43 | 7.07 | 13.3 | 5.78 | 13.5 | 0.71
CCn1c(-c2nonc2N)nc2cnc(Oc3cccc(NC(=O)c4ccc(OCCN5CCOCC5)cc4)c3)cc21 | 2.48 | 4.08 | 5.54 | 0.64 | 2.14 | 0.9 | 3.19 | -3.34 | -1.28 | 3.27 | 2.81 | 3.49 | 4.67 | -1.7 | -1.56 | 4.86 | 6.86 | 5.41 | 5.71 | -0.87
